# According to the supplement of paper PMC10338343:
# ± gives the standard deviation.
# Columns and labels:
# [1] = tested on: MILI (PIWIL2) piRISC loaded with piRNA #1 (26 nt); assay: pre-steady-state target cleavage rate (min^-1); guide: piRNA #1 5'p-UGAGGUAGUAGGUUGUAUAGUAUCCA; higher = faster piRNA-guided slicing of the target; conditions: auxiliary factor: 500 nM mouse GTSF1
# Method in brief: (§1)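 Active affinity-purified piRISC (1 nM) loaded with one synthetic guide was mixed with a transcribed, DNA-blocked target RNA library (0.1 nM), with or without 500 nM GTSF1 partner protein, in HEPES–potassium acetate buffer at 33 °C for 0–8 or 0–960 min. Uncleaved targets were sequenced, normalised to depth and to weakly complementary targets, and pooled across three trials, with k3 capped at 0.0001 min^-1. The pre-steady-state cleavage rate was determined with a burst-and-steady-state fit.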
# [2] = tested on: EfPiwi piRISC loaded with piRNA #1 (26 nt); assay: pre-steady-state target cleavage rate (min^-1); auxiliary factor: 500 nM Ephydatia muelleri Gtsf1; guide: piRNA #1 5'p-UGAGGUAGUAGGUUGUAUAGUAUCCA; MIWI and MILI are mouse PIWI proteins and EfPiwi is from a freshwater sponge; tags in brackets are library labels; higher = faster piRNA-guided slicing of the target
# Method in brief: as §1
Sequence,pre-steady-state target cleavage rate [1],pre-steady-state target cleavage rate [2]
GGAGUGGUUACUAUACAUCCUACUACCUCA,0.295 ± 0.014,0.00608 ± 0.0026
GGAGACCAUACUAUAUCAACCUACUACCUCA,0.0898 ± 0.011,0.0136 ± 0.0068
GGAGACCUAUGUAUUACAACCUACUACCUCA,0.0187 ± 0.0046,0.0036 ± 0.0033
GGAGACGAUACAAAACAACCUACUACCUCA,0.149 ± 0.018,0.00359 ± 0.0033
GGAGAGGAUGCUAUACAACCUACUACCUCA,0.151 ± 0.018,0.00971 ± 0.006
GGAGUGGAUAUCUAUACAACCUACUACCUCA,0.0708 ± 0.0091,0.00883 ± 0.0052
GGAGACGAUACUAUACAACCUACUACACUCA,0.202 ± 0.03,0.00494 ± 0.0019
GGAGACGAUACUAUACAACCUACAUACCUCA,0.153 ± 0.016,0.00413 ± 0.0021
GGAGUCGAUACUAUACAAGCUACUACCUCA,0.142 ± 0.011,0.00581 ± 0.0024
GGAGACCAUACUACUACAACCUACUACCUCA,0.137 ± 0.015,0.0205 ± 0.0057
GGAGAGGAUACAUAUACAACCUACUACCUCA,0.104 ± 0.0078,0.0587 ± 0.024
GGAGAGGAUACUAUACAUCCUACUACGUCA,0.00995 ± 0.003,0.00405 ± 0.0018
GGAGUGGAUACUUUACUACCUACUACCUCA,0.16 ± 0.01,0.00437 ± 0.0036
GGAGUGCAUACUAUACAACCUUCUACCUCA,0.00996 ± 0.002,0.00467 ± 0.0029
GGAGACCUAUGAAUACAACCUACUACCUUA,0.00551 ± 0.0022,0.00423 ± 0.0038
GGAGUGGAUACUAUUCAAGCUACUACCUCA,0.221 ± 0.013,0.0053 ± 0.0025
GGAGACCUAUCUAUACAACGUACUACCACA,0.0153 ± 0.0035,0.00343 ± 0.0031
GGAGACGAUACUUUACAUCCUACUACCUCA,0.257 ± 0.016,0.00465 ± 0.0027
GGAGACCAUACUAUACAACCUACUAACCUCA,0.226 ± 0.019,0.00357 ± 0.0025
GGAGUGGAUACUAAACAAGCUACUACCUCA,0.211 ± 0.013,0.00401 ± 0.0019
GGAGACGAUACUAUACUACCUUCUACCUCA,0.025 ± 0.0053,0.00418 ± 0.0025
GGAGAGGAUACUAUACAACCUACAUACCUCA,0.123 ± 0.012,0.00353 ± 0.0021
GGAGAGGAUACUAUGACAACCUACUACCUCA,0.143 ± 0.013,0.102 ± 0.041
GGAGACGAUACUAUACAACCUACUACCGUCA,0.125 ± 0.023,0.00873 ± 0.0037

Sequence,pre-steady-state target cleavage rate [1],pre-steady-state target cleavage rate [2]
GGAGACCUUUCUAUACAACCUACUACCUCA,0.0895 ± 0.0097,0.11 ± 0.036
GGAGACCUUACUUUACAACCUACUACCUCA,0.129 ± 0.01,0.00728 ± 0.0042
GGAGACGAUACCAUACAACCUACUACCUCA,0.236 ± 0.027,0.124 ± 0.045
GGAGACCUUACUAUGACAACCUACUACCUCA,0.179 ± 0.018,0.00456 ± 0.0042
GGAGACCUAACUACACAACCUACUACCUCA,0.166 ± 0.039,0.00487 ± 0.0033
GGAGACCAUACUAUACAACCUACUGACCUCA,0.0765 ± 0.017,0.0102 ± 0.0061
GGAGUGGAUACUAUACAACCUGCUACCUCA,0.0658 ± 0.0067,0.0792 ± 0.029
GGAGACGAUUCUAUUCAACCUACUACCUCA,0.231 ± 0.014,0.00706 ± 0.0046
GGAGUGGAUACUAUACAACAUACUACCUCA,0.0845 ± 0.0098,0.00987 ± 0.0037
GGAGACCUAUCUAUACAACCUAGUACCUCA,0.0209 ± 0.0054,0.00361 ± 0.0027
GGAGACGAUACUUUACAAGCUACUACCUCA,0.235 ± 0.015,0.00342 ± 0.0026
GGAGUGGAUACUAUACAACGUACUUCCUCA,0.0153 ± 0.0037,0.00364 ± 0.0017
GGAGACCAUACUAUACAACCUACACCUCA,0.00885 ± 0.0037,0.00776 ± 0.0044
GGAGACGAAACUAUACAACCUACAACCUCA,0.133 ± 0.031,0.00368 ± 0.0027
GGAGAGGAAACUAUACAACCUACUACCUGA,0.047 ± 0.014,0.0041 ± 0.0024
GGAGUGGAUACUAUACUACCUACUACGUCA,0.0586 ± 0.0078,0.00245 ± 0.0017
GGAGUGGAUACUAUACUACCUACUUCCUCA,0.0121 ± 0.0027,0.00222 ± 0.0021
GGAGUGGAUACUACACAACCUACUACCUCA,0.175 ± 0.011,0.082 ± 0.029
GGAGACGAUACUAUACAUCCUACUAGCUCA,0.173 ± 0.027,0.00336 ± 0.0019
GGAGACGAUACUAUAUAACCUACUACCUCA,0.205 ± 0.011,0.0091 ± 0.0042
GGAGUGGAUAGUAUACAACCUACUACCUCA,0.0868 ± 0.0069,0.00712 ± 0.0031
GGAGAGGAUACUAUACAACCUUCUACCUGA,–,0.00393 ± 0.0023
GGAGUCGAUACUAUACAACCUAGUACCUCA,–,0.00334 ± 0.0014
